# Among all 13,000 compounds or so, about 3,200 (25%) showed an effect of 50% or more. The list shows a part of the results.
# Test system: P. falciparum stage V gametocytes
# Set-up: BacTiter-Glo ATP luminescence viability of purified stage V gametocytes in 384-well plates, per cent inhibition versus DMSO
# Conditions: 48 h, 5 µM; inhibitor
row,SMILES,% Inhibition [%]
1,CO/C(=C\C=C\c1cc2cc(Cl)c(Cl)cc2[nH]1)C(=O)NCCCN1CCCC[C@@H]1C [TCMDC-139059],70.67
2,O=C(/C=C/c1ccc([N+](=O)[O-])cc1)N1CCC(NS(=O)(=O)c2ccc(Br)cc2)CC1 [TCMDC-139442],11.64
3,O=C(Cn1c(SCc2cccc(F)c2F)cc(=O)c2ccccc21)N(Cc1ccc(-c2ccc(C(F)(F)F)cc2)cc1)C1CCN(CCO)CC1 [TCMDC-141705],107.3
4,Cc1cc(N[C@@H](CC(C)C)C(=O)NCCOc2ccccc2)nc(Nc2ccccc2)n1 [TCMDC-134741],-17.47
5,O=C(CC1SC(N2N=C(c3cccs3)CC2c2ccccc2)=NC1=O)Nc1ccc(Cl)cc1 (stereo not drawn) [TCMDC-124762],14.18
6,CC(C)CCN1CCC(Oc2cccc(NC(=O)c3ccc(C(F)(F)F)cc3)c2)CC1 [TCMDC-133738],13.2
7,Cc1[nH]c(C)c(-c2ccc(C(=O)c3ccc(Cl)cc3)cc2)c(=O)c1Cl [TCMDC-137413],70.39
8,Cc1cnc(Nc2cccc(CCN3CCOCC3)c2)nc1NC(C)C [TCMDC-133533],57.17
9,COc1ccc2nc(C)cc(NN=Cc3ccccc3)c2c1 [TCMDC-123830],2.081
10,COc1ccc2nc(-c3cc(-c4ccc(NC(=O)C(C)C)cc4)cnc3N)[nH]c2c1 [TCMDC-135322],10.64
11,CC(=O)N(Cc1nc(-c2cc(Cl)c(Cl)s2)cs1)c1c(C)cccc1C [TCMDC-135640],-42.77
12,Cc1nnsc1C(=O)Nc1cccc(-c2csc(-c3nc4ccccc4[nH]3)c2)c1 [TCMDC-132394],19.6
13,CCc1cn2c3c(cc(C(=O)N[C@@H](Cc4ccccc4)[C@H](O)CNCCOC)cc13)N(C)S(=O)(=O)CC2 [TCMDC-135799],12.82
14,CC(=O)C=C1CC(=O)N(C[C@@H](O)[C@H]2O[C@@H]3OC(C)(C)O[C@@H]3[C@H]2O)c2ccccc2N1 [TCMDC-138271],11.95
15,OC(CNc1ccnc(Nc2ccc(Cl)cc2)n1)c1cccc(C(F)(F)F)c1 (stereo not drawn) [TCMDC-136587],30.58
16,Cc1ccc(O)cc1Nc1ccnc2cc(-c3ccccn3)ccc12 [TCMDC-138201],17.09
17,Cc1ccc(F)cc1S(=O)(=O)N1CCCCC(c2ccc(C(F)(F)F)cc2)=N1 [TCMDC-134531],-12.63
18,CC(C)COc1ccc(C(O)C(CN2CCCCC2)c2ccccc2)cc1 (stereo not drawn) [TCMDC-124253],31.95
19,N#Cc1cccc(C(O)CN(Cc2ccccc2)Cc2ccccc2)c1 (stereo not drawn) [TCMDC-131250],62.4
20,Nc1c2c(nc3ccc(NC(=O)c4ccccc4)cc13)CCCC2 [TCMDC-139043],28.63
21,CCCCCCn1c(Sc2ccc(C#N)c([N+](=O)[O-])c2)nnc1-c1ccccc1 [TCMDC-135607],41.57
22,c1ccc(C2CCC(N3CCC(N4CCCC4)CC3)CC2)cc1 (stereo not drawn) [TCMDC-124349],3.112
23,Cc1ccc(-n2ncc(C(=O)Nc3cc(Cl)cc(Cl)c3)c2C2CCNCC2)cc1C [TCMDC-124409],57.45
24,CNC(=O)Cc1ccc(C(=O)Nc2cccc(-c3csc(-c4nc5ccccc5[nH]4)c3)c2)cc1 [TCMDC-132395],-10.74

row,SMILES,% Inhibition [%]
1,CS(=O)(=O)CCNCc1cccc(-c2ccc3c(Nc4ccc(Oc5cccnc5)cc4)ccnc3c2)c1 [TCMDC-138488],-52.67
2,O=C(/C=C/c1ccc(Cl)c(Cl)c1)NCCCCCN1CCC(CCNC(=O)/C=C/c2ccc(Cl)c(Cl)c2)CC1 [TCMDC-139998],17.18
3,O=C(Cn1c(CCc2cccc(F)c2F)nc(=O)c2ccccc21)N(Cc1ccc(-c2ccc(C(F)(F)F)cc2)cc1)C1CCN(C2=NCCS2)CC1 [TCMDC-136537],107.4
4,CC(C)C[C@@H](NC(=O)OC(C)(C)C)C(=O)Nc1ccc(Cc2ccc(NC(=O)[C@@H](CC(C)C)NC(=O)OC(C)(C)C)cc2)cc1 [TCMDC-131869],-46.99
5,CN(C)CCN(C)Cc1cccc(-c2cccc(NC(=O)c3cccc(C#N)c3)c2)c1 [TCMDC-133360],6.032
6,COc1ccc2nccc(N3CCN(CCNCc4ccc5c(n4)NC(=O)CS5)CC3)c2c1.Cl [TCMDC-141962],5.259
7,CCS(=O)(=O)N1CCN(c2nc(-c3ccccc3)nc(COC)c2Cc2ccccc2F)CC1 [TCMDC-124784],-1.025
8,Cc1ccc2c(O)c([N+](=O)[O-])c(=O)[nH]c2c1 [TCMDC-131383],0.04547
9,Cc1[nH]c2ccc(-c3ccccc3)cc2c(=O)c1Br [TCMDC-135426],61.46
10,COc1cc(CCON2C(N)=NC(N)=NC2(C)C)cc(OC)c1OC [TCMDC-131368],-0.5645
11,O=C(/C=C/c1ccc(Cl)c(Cl)c1)N1CCC(CN2CCC(c3c[nH]c4ccc(NS(=O)(=O)c5cccs5)cc34)CC2)CC1 [TCMDC-139955],57.44
12,O=C(/C=C/c1ccc(O)cc1)NC1CCC(CN2CCC(c3c[nH]c4ccccc34)CC2)CC1 (stereo not drawn) [TCMDC-139719],17.65
13,Cc1ccc(F)c(OCC2CCN(c3ccc(C(=O)NC4CC4)cn3)CC2)c1 [TCMDC-134037],41.12
14,OC1CCCN(Cc2ccc(-c3cccc(-c4nc5ccc(F)cc5[nH]4)c3)cc2)C1 (stereo not drawn) [TCMDC-133815],-14.67
15,O=C(N[C@@H](Cc1ccccc1)C(=O)NC1CCCCCC1)c1ccc(O)c(-c2cccc(C(F)(F)F)c2)c1 [TCMDC-140813],18.86
16,COc1ccc(CCn2c(C3CCCCC3)nc3oc4ccccc4c(=O)c3c2=O)cc1 [TCMDC-125003],26.12
17,CC(C)(C)C(=O)Nc1c(-c2cc(=O)oc3cc4c(cc23)CCC4)oc2ccccc12 [TCMDC-125081],76.3
18,COc1ccc(-c2ncnc(C(F)(F)F)c2-c2ccc(Cl)cc2)c(O)c1 [TCMDC-123728],11.32
19,COc1ccc2nccc(NC(=O)C3CCC(NCc4cnc(SC)c([N+](=O)[O-])c4)CC3)c2n1 (stereo not drawn) [TCMDC-131238],93.77
20,Cc1cc(N(C)C2CCN(C)C2)nc(Nc2ccccc2Cl)n1 (stereo not drawn) [TCMDC-137007],12.36
21,O=C(/C=C/c1cccc(Cl)c1)N1CCC(C(O)CN2CCC3(CC2)CN(C(=O)/C=C/c2cccc(Cl)c2)c2ccccc23)CC1 (stereo not drawn) [TCMDC-134543],57.97
22,O=C(/C=C/c1ccc(Cl)c(Cl)c1)NCCCCCN1CC[C@H](NC(=O)Nc2ccc(Oc3ccccc3)cc2)C1 [TCMDC-139512],98.95
23,O=[N+]([O-])c1ccc(Nc2nc(N/N=C/c3cccc(O)c3)nc(N3CCCC3)n2)cc1 [TCMDC-123855],36.76
24,CN1CC[C@@H](Oc2cc(NC(=O)Nc3ccccc3Br)ccc2Cl)C1 [TCMDC-136144],79.19

row,SMILES,% Inhibition [%]
1,CCOc1ccccc1C1C(C(=O)C(C)(C)C)N2c3ccc(Br)cc3C=CC2C12C(=O)c1ccccc1C2=O (stereo not drawn) [TCMDC-125079],103.1
2,Cc1cccc2[nH]c(-c3cccc(-c4cccc(NC(=O)Cc5cnc[nH]5)c4)c3)nc12 [TCMDC-136950],-8.646
3,CN(C)C(CNC(=O)c1cc(-c2ccncc2)c(-c2ccc(NC(=O)Nc3ccccc3)cc2)o1)c1ccccc1 (stereo not drawn) [TCMDC-135763],0.5152
4,O=[N+]([O-])c1cccc(S(=O)(=O)N2CCN(CC(O)COc3ccc(-c4ccccc4)cc3)CC2)c1 (stereo not drawn) [TCMDC-125015],-58.05
5,COc1ccc(NC(=O)/C=C/c2ccccc2Cl)cc1OCCN1CCC(NCc2ccccc2)CC1 [TCMDC-140746],-31.11
6,Cc1c(C(C)(C)C)ccc2nc(N)nc(N)c12 [TCMDC-137831],-39.39
7,CCCN(CCC)C(=O)c1cc(C(=O)N[C@@H](Cc2ccccc2)[C@H](O)CNC(C)(C)c2cccc(OC)c2)cc(N2CCCCS2(=O)=O)c1 [TCMDC-134674],75.74
8,OC(c1cccc(OCc2ccccc2)c1)C1CN(CCc2ccccc2)CCC1(O)c1ccccc1 (stereo not drawn) [TCMDC-131997],1.971
9,CCN1CCC2(c3cccc(OC)c3)Cc3nc4ccccc4c(-c4ccccc4)c3CC2C1 (stereo not drawn) [TCMDC-138968],77.57
10,Cc1nc(-c2nc(NCCc3c(C)noc3C)ncc2-c2ccsc2)sc1C [TCMDC-125357],20.64
11,CN1CCN(CC(=O)Nc2cccc(-c3cccc(-c4nc5ccccc5[nH]4)c3)c2)CC1 [TCMDC-136972],82.82
12,CCOc1cc(C)c(C2CCN(CCCCNC(=O)c3ccc(NC(=O)c4ccc(Cl)cc4)cc3)CC2)cc1C [TCMDC-138282],41.56
13,COc1cc(CNCCCNc2nc3ncccc3[nH]2)c2[nH]cc(Br)c2c1 [TCMDC-140259],-28.64
14,Cc1cc(I)ccc1Nc1nc2nonc2nc1Nc1ccc(I)cc1C [TCMDC-124083],56.47
15,CCC(C)NCCC(c1ccccc1)c1ccccc1O (stereo not drawn) [TCMDC-125727],32.82
16,CCCCCCN1CCC(NCc2ccc(OCCN3CCCC3)cc2)CC1 [TCMDC-141663],42.97
17,Cc1ccc(C(NC(=O)Cc2ccccc2)c2ccc3cccnc3c2O)cc1 (stereo not drawn) [TCMDC-125551],6.84
18,O=C(Nc1ccc(S(=O)(=O)N2CCCCC2)cc1)c1cc(-c2cc(Cl)ccc2O)n[nH]1 [TCMDC-124905],-12.68
19,CCCc1cc(OC)c(CC2c3cc(O)c(C)cc3CCN2C)cc1OC (stereo not drawn) [TCMDC-137164],-32.49
20,CCn1c(C(C)C)cc2c3c(N)nc(N)nc3ccc21 [TCMDC-137856],56.38
21,CCn1c(SC)nnc1C1CCCN(CC(=O)Nc2nc3ccc(OC)cc3s2)C1 (stereo not drawn) [TCMDC-123539],2.495
22,O=C(Nc1ccc(Cl)cc1)Nc1cccc(-c2cc(CNCCc3ccccc3)oc2-c2ccncc2)c1 [TCMDC-135557],-5.534
23,O=C(CNC1CCCCC1)c1ccc(O)c(O)c1 [TCMDC-123961],59.16
24,COc1ccccc1Cn1ccnc1SCC(=O)Nc1cc(C(F)(F)F)ccc1Cl [TCMDC-124736],-16.43
